From PubChem BioAssay
Rows were chosen to be rich in hits. Some 19% of all compounds tested hit in one or more screens of this group.
IL-1B inflam inh: inhibitors of inflammasome signaling (IL-1 beta secretion); AID 743279; actives 4.7% (n = 360,000); activity change, % at 57.5 µM; THP-1 LPS/ATP IL-1B secretion, AlphaLISA, 16 h; active compounds read low; in the data active = activity change below about -50%; inconclusive = mostly about -30% to -49%
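Secreted IL-1B measured by AlphaLISA bead assay after 16 h compound exposure of THP-1 cells; compounds (final up to 57.5 uM) added 1 h before LPS (250 ng/mL) and ATP (1.25 mM) stimulation; lower signal means less secretion.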
HT1080NT lethal: kills 2HG-producing HT-1080-NT fibrosarcoma cells; Potency, µM (series often up to 46.1 µM), actives largely listed as cytotoxic; HT-1080-NT fibrosarcoma viability, CellTiter-Glo ATP luminescence, 48 h; actives 1.6% (n = 360,000);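 also: NT is the 2HG producing partner of a matched IDH1 knockdown line; nearly all actives have a fitted effect of over 55% in size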
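HT-1080-NT; 750 cells/well; 5% FBS RPMI; 48 h compound, 37 degrees C; CellTiter-Glo luminescence; curve fitting and curve-class assignment.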
TDP1 cell noCPT: qHTS for Inhibitors of human tyrosyl-DNA phosphodiesterase 1 (TDP1): qHTS in cells in absence of CPT | DT40 Tdp1-/- hTDP1 cells, no CPT, ATP luminescence, 48 h | Potency, µM (doses to about 46.2 µM), actives largely listed as inhibitors | actives 15% (n = 420,000) | AID 686978, 2013; also: nearly all actives have a fitted effect of over 55% in size
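DT40 Tdp1-/-;hTDP1 cells, no CPT (DMSO vehicle only), 400 cells/well; compounds pin-transferred; ≥48 hr, 37 °C; CellTiter-Glo 30 min RT dark, luminescence read.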
HT1080 IDH1KD tx: toxicity to HT-1080 IDH1 knockdown cells (counter line). HT-1080 IDH1 knockdown viability, ATP luminescence, 48 h. Potency, µM (highest dose often 46.1 µM), actives largely listed as cytotoxic. actives 2% (n = 360,000). AID 686971
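% activity derives from luminescence (CellTiter-Glo), normalised to DMSO and no-cell wells. HT-1080-IDH1KD cells, 750/well, had 48 h compound exposure at 37 °C.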
DT40 TDP1 CPT: growth inhibition of DT40 Tdp1-/-;hTDP1 cells with camptothecin (screen for TDP1 inhibitors). chicken DT40 Tdp1-/-;hTDP1 cells + 20 nM CPT, ATP luminescence, 48 h. Potency, µM (highest dose often 46.2 µM), actives largely listed as inhibitors. actives 12% (n = 420,000). AID 686979; also: nearly all actives have a fitted effect of over 55% in size
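Cell growth measured by CellTiter-Glo luminescence after a minimum 48 h, 37 C compound exposure with 20 nM CPT in Tdp1-knockout DT40 cells stably expressing hTDP1, seeded 400/well; qHTS titration format.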
Numbers stand for hits; - = inactive; ? = inconclusive; . = no result shown; [ ] = another dose, or the depositor's remark. Unless noted, calls follow the shape of the dose curve; as a rule, active = well fitted curve in the direction sought with a large enough effect; inconclusive = small, poorly fitted or top-dose-only effect, or another doubt; inactive = no such curve, though single readings can be large; an effect the other way counts as inactive or inconclusive.

SMILES	IL-1B inflam inh	HT1080NT lethal	TDP1 cell noCPT	HT1080 IDH1KD tx	DT40 TDP1 CPT
Cc1cccn2c(=O)c(/C=C(\C#N)C(=O)NC3CCS(=O)(=O)C3)c(Oc3ccccc3Cl)nc12 (configuration not stated)	-	?	20.6µM	?	?
CCOCCCNC(=O)c1cc(Nc2ccc(OC)cc2OC)nc2ccccc12	-	-	-	-	?
O=C(Nc1ccc(Cl)cc1)c1ccc(S(=O)(=O)N2CCOCC2)cc1	-	-	?	-	?
CC/C=C/C(=O)N1CC2(CC(c3cccc(NC(=O)CC(c4ccccc4)c4ccccc4)c3)=NO2)C[C@@H]1C(N)=O (some centres not stated)	?	-	16µM	-	-
COc1ccccc1-c1cc2nc(NCCOc3ccccc3)ccn2n1	-	?	16µM	?	18µM
CN(CCC(=O)Nc1ccc2c(c1)OCO2)Cc1ccccc1	-	-	-	-	-
NC(=O)COC(=O)c1c2c(nc3ccccc13)CCC2	-	-	-	-	-
COc1ccc(C(=O)NCC(=O)OCc2cc(=O)n3nc(C4CCCCC4)sc3n2)cc1	.	.	-	.	-
COc1ccc(C(=O)CCC(=O)Nc2ccc(C)c(Cl)c2)cc1	.	.	-	.	-
COc1ccc(CNC(=O)C/C(C)=N/NC(=O)COc2ccc(C)cc2Br)cc1	-	16µM	3.7µM	18µM	2.3µM
CC(C)c1ccc(NC(=O)c2cnc3sc(N4CCCC4)nn3c2=O)cc1	.	.	2.1µM	.	2.9µM
Cc1ccccc1-c1cncnc1NC1CCNCC1	.	.	-	.	-
Nc1ncnc2c1ncn2[C@@H]1O[C@H](CNC(=O)[C@H]2CCC(=O)N2)[C@@H](O)[C@H]1O	-	-	-	-	-
Cc1ccc(CN2CC(N3CCN(CC4CC4)CC3)CS2(=O)=O)cc1 (configuration not stated)	-	-	-	-	-
COc1ccc(-n2cc(-c3ccccc3)c3c(N4CCCC(C)C4)ncnc32)cc1 (configuration not stated)	.	.	10µM	.	16µM
Cc1nnc(-c2ccccc2)c(=O)n1/N=C/c1c(O)ccc2ccccc12	-	?	5.2µM	?	4.1µM
COc1cc(C2=NOC(C(=O)NCc3ccc(F)cc3)C2)cc(OC)c1OC (configuration not stated)	-	1.1µM	0.58µM	0.71µM	0.82µM
Cc1cc(C)n(-c2nc3ccccc3nc2Nc2cccc(C)c2C)n1	.	.	-	.	-
O=C(NO)c1ccccc1	.	.	21.7µM	.	24.3µM
CCCS/C(N)=N/N=C/c1ccccc1O	?	-	18µM	-	?
CC(C)[C@H](NC(=O)Cc1ccccc1)C(=O)OCc1cc(=O)n2c(n1)sc1ccccc12	-	-	13µM	-	14.6µM
Cc1ccc(S(=O)(=O)/N=C2/NC(=O)/C(=C/c3cccnc3)S2)cc1	-	?	29µM	?	?
Cc1nc2cnc(Oc3cccc(Cl)c3)nc2n(CCC#N)c1=O	.	.	?	.	-
COc1cccc(C(O)c2nc(-c3cccc(C#N)c3)cs2)c1 (configuration not stated)	-	-	?	-	?
CCc1ccc(-c2nc(CN3CCC(C(=O)NCc4ccccc4OC)CC3)c(C)o2)cc1	?	-	?	-	18µM
SMILES	IL-1B inflam inh	HT1080NT lethal	TDP1 cell noCPT	HT1080 IDH1KD tx	DT40 TDP1 CPT
COc1ccc(OCc2nc(C#N)c(N3CCN(c4ccc(OC)cc4)CC3)o2)cc1	-	-	?	-	?
Cc1nn(C(C)(C)C)c(OC(=O)c2ccc3c(c2)OCO3)c1S(=O)(=O)c1ccccc1	-	21µM	-	?	-
Cc1cccc(CNC(=O)c2cnc3sc(N4CCCCCC4)nn3c2=O)c1	.	.	-	.	-
COc1ccc(Cl)cc1NC(=O)COC(=O)CC(C)(C)CC1=NS(=O)(=O)c2ccccc2N1	.	.	21µM	.	?
CCOC(=O)N1CCN(c2cc(C)c(C(C)=O)cc2F)CC1	-	-	?	-	?
CCN(CC)S(=O)(=O)c1ccc2oc(SCC(=O)Nc3cc(C)on3)nc2c1	-	-	0.731µM	?	0.651µM
O=C(NC1CCCCCC1)c1cc2c(Cl)nc3ccccc3c2s1	.	.	-	.	-
CNC(=O)C1CC(=O)N(CCCc2ccccc2)C(=Nc2ccccc2)S1 (configuration not stated)	-	-	-	-	-
